The text below walks through data of PubChem BioAssay.

Active and inactive are the calls of the source. Unless noted, no rule for the calls is given here.

Assay [1] in a line: anti-His antibody binders, primary screen, artefact control for SMM control protein annotation, biochemical, small-molecule microarray, 635 nm fluorescence (AID 1128).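 Also: score merges feature fluorescence with signal-to-noise for each printed compound spot.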 As to conditions: anti-His Alexa647 antibody binding, higher = more signal.
Assay [2] concerns Human papillomavirus type 1a E7 protein (residues 1-88). As to the kind of experiment: HPV1a E7 small-molecule binders, primary screen, biochemical, small-molecule microarray, residues 1-88, 635 nm (AID 1129). The following applies: small-molecule microarray binding, fluorescence 635 nm; higher = more signal.
Assay [3] concerns the target Focal adhesion kinase 1 (Homo sapiens) (UniProt Q05397). As to the kind of experiment: small-molecule microarray binders of FAK, primary screen, biochemical, 635/667 nm fluorescence, BSA, DTT (AID 1130).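 Also: composite of spot emission at 667 nm and signal to noise over triplicate slides.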 The following applies: PTK2 binding, 635 nm fluorescence, higher = more signal.
Assay [4] relates to Fibrinogen (Alexa647-labelled). As to the kind of experiment: fibrinogen binders on compound microarrays, profiling panel, artefact control for SMM control-protein annotation, biochemical, small-molecule microarray, 635/667 nm fluorescence (AID 1131).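 Also: z-score merges 667 nm fluorescence with per-spot signal-to-noise over triplicate slides.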 As to conditions: fibrinogen-A647 binding fluorescence, higher = more signal.
Assay [5] deals with Follistatin (Homo sapiens) (UniProt P19883). As to the kind of experiment: follistatin binders on small-molecule microarrays, primary screen, biochemical, small-molecule microarray, 635/667 nm fluorescence (AID 1132). The following applies: FST binding, 635 nm fluorescence, higher = more signal.
The target in assay [6] is Fibroblast growth factor 2 (Homo sapiens) (UniProt P09038). As to the kind of experiment: FGF2 binders on small-molecule microarrays, primary screen, biochemical, small-molecule microarray, 635/667 nm fluorescence (AID 1133). The following applies: small-molecule microarray binding, FGF2, fluorescence 635/667; higher = more signal.
Assay [7] in a line: mitochondrial membrane potential change in A549 cells, profiling panel, cell-based, JC-1 fluorescence, basal, 24 h, 100 nL (AID 1138).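 Also: A549 lung adenocarcinoma cells under basal conditions with no added stimulus; test concentration not given here.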 The following applies: higher = more signal.
The test system of another assay is Lefty1. As to the kind of experiment: Lefty1 binders on small-molecule microarrays, primary screen, biochemical, small-molecule microarray, 635/667 nm fluorescence (AID 1139). As to conditions: small-molecule microarray binding, fluorescence 635/667; higher = more signal.
The test system of assay [8] is wheat germ agglutinin (Triticum aestivum), Alexa647-labelled. As to the kind of experiment: wheat germ agglutinin binders on compound microarrays, profiling panel, artefact control for SMM control-protein annotation, biochemical, small-molecule microarray, 635/667 nm fluorescence (AID 1140).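 Also: score merges 667 nm feature emission with signal to noise over triplicate slides.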 The following applies: WGA-A647 binding, 635 nm fluorescence, higher = more signal.

For assay [9], the target named is Luciferin 4-monooxygenase (Photinus pyralis) (UniProt P08659). As to the kind of experiment: firefly luciferase enzyme inhibitors, primary screen, biochemical, luminescence, purified enzyme, 2006 set (AID 1141).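 Also: cell-free assay with purified firefly luciferase at 100 ng per well in PBS; test concentration not given here.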 The following applies: SteadyGlo luminescence, 30 min, higher = more signal, called active from +8 up or from −8 down.
Assay [10] concerns Wnt5a (protein binding on small-molecule microarray). As to the kind of experiment: Wnt5a binders on small-molecule microarray, primary screen, biophysical, 635/667 nm fluorescence (AID 1142).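 Also: fluorescence read at 667 nm with signal to noise per printed feature.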 As to conditions: 635 nm fluorescence, higher = more signal.
Assay [11] in a line: cell viability in Huh7 cells, primary screen, cytotoxicity control for HCV replication inhibitor project, CellTiter-Glo luminescence, basal, 48 h (AID 1143).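 Also: Huh7 hepatoma cells carrying a hepatitis C replication reporter with no stimulus; test concentration not given here.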 The following applies: Huh7 HCV replicon, higher = more signal, called active from +8 up or from −8 down.
The nature of assay [12]: P. aeruginosa biofilm formation inhibitors, primary screen, PAO1 strain, BacTiter-Glo luminescence, LB-PBS (AID 1144). The following applies: 12 h, higher = more signal.
Assay [13] is described as follows: CREB reporter modulators without forskolin, primary screen, cell-based, PC12, CRE-LacZ reporter, unstimulated (AID 1145). As to conditions: no forskolin, luminescence, 4.5 h, higher = more signal, called active from +8 up or from −8 down.
Assay [14] can be described thus: CREB reporter modulators under forskolin, primary screen, cell-based, PC12, CRE-LacZ reporter, forskolin-stimulated (AID 1146).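 Also: PC12 cells with 6xCRE LacZ reporter stimulated by forskolin 10 µM; beta-galactosidase reporter signal reflecting CREB driven transcription.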 The following applies: luminescence, 4.5 h, higher = more signal, called active from +8 up or from −8 down.
For assay [15], the target named is Streptavidin (Streptomyces avidinii) (UniProt P22629). As to the kind of experiment: streptavidin binders on small-molecule microarray, primary screen, artefact control for SMM compound annotation, biophysical, 635/667 nm fluorescence (AID 1147).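 Also: signal reflects streptavidin binding to arrayed compounds as a control protein.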 The following applies: streptavidin binding, higher = more signal.
Assay [16] can be described thus: small-molecule binders of probe aInhba, primary screen, biochemical, small-molecule microarray, 635/667 nm fluorescence (AID 1148).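 Also: score merges 667nm spot fluorescence with signal-to-noise for antibody binding to printed compounds.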 The following applies: higher = more signal.
In assay [17] the target is Torsin-1A (Homo sapiens) (UniProt O14656). As to the kind of experiment: torsin A binders from cell lysate, primary screen, small-molecule microarray, wild-type, 635/667 nm (AID 1149). As to conditions: COS7 hTOR1A-WT lysate, 635 nm fluorescence, higher = more signal.
The target is the same in assay [18]. As to the kind of experiment: small-molecule binders of mutant TOR1A in lysate, primary screen, cell lysate, small-molecule microarray, COS7 lysate, 635/667 nm fluorescence (AID 1150).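 Also: score pools 667 nm emission and signal to noise measuring lysate protein binding.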 As to conditions: COS7 hTOR1A mutant lysate, 635 nm fluorescence, higher = more signal.
Assay [19] concerns Sonic hedgehog protein (Shh). As to the kind of experiment: small-molecule binders of Shh protein, primary screen, biochemical, small-molecule microarray, 635/667 nm fluorescence (AID 1151).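 Also: Shh protein binding to compounds spotted on small-molecule microarray slides; score combines spot fluorescence intensity with signal-to-noise across triplicate slides.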 The following applies: small-molecule microarray binding, 635 nm fluorescence; higher = more signal.

Chain of Streptavidin (Streptomyces avidinii) (P22629 whole entry, looked up): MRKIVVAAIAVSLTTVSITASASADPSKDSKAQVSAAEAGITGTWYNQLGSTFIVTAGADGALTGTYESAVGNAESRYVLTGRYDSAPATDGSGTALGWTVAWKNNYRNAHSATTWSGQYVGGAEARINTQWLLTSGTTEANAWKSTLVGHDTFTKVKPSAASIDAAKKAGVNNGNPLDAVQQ
Chain of Fibroblast growth factor 2 (Homo sapiens) (P09038 whole entry, looked up): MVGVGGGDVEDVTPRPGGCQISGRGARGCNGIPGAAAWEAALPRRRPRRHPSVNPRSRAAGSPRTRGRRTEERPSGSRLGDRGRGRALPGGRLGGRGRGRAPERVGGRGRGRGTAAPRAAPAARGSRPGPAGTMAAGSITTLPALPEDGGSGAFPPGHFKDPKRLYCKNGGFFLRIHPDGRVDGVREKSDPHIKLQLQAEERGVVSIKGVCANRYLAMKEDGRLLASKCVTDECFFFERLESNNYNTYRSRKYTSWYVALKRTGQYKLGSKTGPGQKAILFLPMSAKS
Chain of Luciferin 4-monooxygenase (Photinus pyralis) (P08659 whole entry, looked up): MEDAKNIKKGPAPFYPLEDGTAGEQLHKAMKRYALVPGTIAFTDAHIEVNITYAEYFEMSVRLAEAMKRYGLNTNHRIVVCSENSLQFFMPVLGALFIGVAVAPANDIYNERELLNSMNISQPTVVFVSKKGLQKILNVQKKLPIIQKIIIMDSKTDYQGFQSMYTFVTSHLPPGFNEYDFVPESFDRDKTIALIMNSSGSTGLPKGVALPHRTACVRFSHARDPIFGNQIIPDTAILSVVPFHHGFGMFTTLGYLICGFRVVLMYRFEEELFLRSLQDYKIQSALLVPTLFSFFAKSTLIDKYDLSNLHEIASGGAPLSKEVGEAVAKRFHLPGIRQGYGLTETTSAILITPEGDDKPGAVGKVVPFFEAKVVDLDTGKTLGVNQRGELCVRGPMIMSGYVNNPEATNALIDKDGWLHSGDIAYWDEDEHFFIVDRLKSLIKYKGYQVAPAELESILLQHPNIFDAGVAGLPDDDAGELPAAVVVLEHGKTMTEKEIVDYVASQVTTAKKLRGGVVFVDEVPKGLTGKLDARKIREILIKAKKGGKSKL
Chain of Follistatin (Homo sapiens) (P19883 whole entry, looked up): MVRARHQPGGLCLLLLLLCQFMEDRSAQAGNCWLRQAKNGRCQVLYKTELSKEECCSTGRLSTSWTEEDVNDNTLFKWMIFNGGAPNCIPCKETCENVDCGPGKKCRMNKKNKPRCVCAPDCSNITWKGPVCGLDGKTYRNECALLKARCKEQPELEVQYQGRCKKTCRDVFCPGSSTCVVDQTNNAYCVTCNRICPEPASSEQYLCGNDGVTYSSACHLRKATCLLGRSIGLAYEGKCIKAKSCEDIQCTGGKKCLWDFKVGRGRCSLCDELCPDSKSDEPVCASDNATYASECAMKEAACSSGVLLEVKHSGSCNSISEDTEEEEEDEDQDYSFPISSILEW
Chain of Focal adhesion kinase 1 (Homo sapiens) (Q05397 whole entry, looked up): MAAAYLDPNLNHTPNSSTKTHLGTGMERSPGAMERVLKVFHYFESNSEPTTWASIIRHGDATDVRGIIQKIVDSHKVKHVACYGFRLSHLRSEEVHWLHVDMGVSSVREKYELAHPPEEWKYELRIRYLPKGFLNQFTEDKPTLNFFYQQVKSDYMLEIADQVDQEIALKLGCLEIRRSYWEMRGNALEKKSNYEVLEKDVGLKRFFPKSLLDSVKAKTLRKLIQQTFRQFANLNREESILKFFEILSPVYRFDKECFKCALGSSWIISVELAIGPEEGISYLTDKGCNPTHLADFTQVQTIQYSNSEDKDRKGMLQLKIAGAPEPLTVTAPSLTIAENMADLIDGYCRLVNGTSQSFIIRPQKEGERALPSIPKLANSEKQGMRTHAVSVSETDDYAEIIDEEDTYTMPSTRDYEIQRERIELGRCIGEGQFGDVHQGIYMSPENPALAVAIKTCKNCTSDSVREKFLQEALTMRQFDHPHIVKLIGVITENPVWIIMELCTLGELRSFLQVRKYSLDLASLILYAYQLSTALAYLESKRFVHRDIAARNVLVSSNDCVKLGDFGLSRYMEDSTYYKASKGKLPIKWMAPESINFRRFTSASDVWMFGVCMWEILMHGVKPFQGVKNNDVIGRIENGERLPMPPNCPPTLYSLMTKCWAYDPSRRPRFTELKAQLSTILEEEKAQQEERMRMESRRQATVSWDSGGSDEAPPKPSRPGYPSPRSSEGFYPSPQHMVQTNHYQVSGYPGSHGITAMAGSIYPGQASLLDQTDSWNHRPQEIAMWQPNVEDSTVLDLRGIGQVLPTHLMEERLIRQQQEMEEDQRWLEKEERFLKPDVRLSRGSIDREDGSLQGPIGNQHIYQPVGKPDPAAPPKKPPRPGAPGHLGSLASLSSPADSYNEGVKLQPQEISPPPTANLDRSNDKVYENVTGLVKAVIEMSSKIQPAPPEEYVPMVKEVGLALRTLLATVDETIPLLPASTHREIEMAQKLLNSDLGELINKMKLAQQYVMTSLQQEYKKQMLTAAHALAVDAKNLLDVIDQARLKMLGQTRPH
Chain of Torsin-1A (Homo sapiens) (O14656 whole entry, looked up): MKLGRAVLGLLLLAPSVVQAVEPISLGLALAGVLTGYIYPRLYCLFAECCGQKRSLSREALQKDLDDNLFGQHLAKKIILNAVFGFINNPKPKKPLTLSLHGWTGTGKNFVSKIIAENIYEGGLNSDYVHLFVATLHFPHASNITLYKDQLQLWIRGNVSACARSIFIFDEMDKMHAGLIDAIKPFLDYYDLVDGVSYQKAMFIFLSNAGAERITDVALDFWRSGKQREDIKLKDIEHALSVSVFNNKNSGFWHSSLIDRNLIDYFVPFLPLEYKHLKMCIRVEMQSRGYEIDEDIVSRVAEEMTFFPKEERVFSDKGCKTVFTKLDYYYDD

On to `CN1C(=O)C2C=CC(C(O)C3CCCCC3)N(N(c3ccccc3)c3ccccc3)C2C1=O` (stereo not given), for which the composite z-score in assay [1] is -0.392; in assay [2] it was -1.14; in assay [3] it was 0.0064; in assay [4], -0.702; in [5], -0.885; in assay [6], -0.732. Also, the composite z-score in the assay on Lefty1 is -1.6; in assay [8], 0.517; in [10] it was 0.0957; in assay [15], -0.0316; in assay [16] it was 0.596; with Torsin-1A (Homo sapiens) [17], -0.08. The figures for the composite z-score (with Torsin-1A (Homo sapiens) [18]; in [19]) were 0.0415 and -0.298, respectively. Moreover, the z-score in assay [7] was 0.131; in assay [9] it was 0.135 (inactive); in assay [11], 0.673 (inactive); in assay [12], 0.0683 (inactive); in assay [13], -0.333 (inactive); in [14], 0.355 (inactive).

Consider `C[N+](C)(C)CCCCCCNC(=O)[C@H]1C[C@H]2C(=O)N3CCC[C@H]3C(=O)N2[C@H]1c1cccc(OCCO)c1`, for which the composite z-score amounted to 1.38 in [1]; 0.874 in [2]; 0.141 in [3]; 0.242 in assay [4]; 1.3 in [5]; 1.35 in [6]. Moreover, the composite z-score in the assay with Lefty1 was 1.64; in assay [8], -0.0285; in [10] it was 0.544; in [15], -0.278; in assay [16], -0.0112; with Torsin-1A (Homo sapiens) [17], 1.98. Besides, the composite z-score with Torsin-1A (Homo sapiens) [18] was 1.71; in assay [19] it was 2.15. Moreover, the z-score in assay [7] was -1.05; in assay [9], 0.126 (inactive); in [11], -0.0803 (inactive); in [12], 0.236 (inactive); in assay [13], -0.532 (inactive); in assay [14] it was -0.583 (inactive).

Take `C=C(C)[C@@H]1CC=C(C(O)C2C=CC3C(=O)N(C4CCCCC4)C(=O)C3N2Nc2ccc(OC)cc2)CC1` (stereo not given in full): the composite z-score is 0.736 in [1]; 1.21 in assay [2]; 0.589 in assay [3]; 1 in [4]; 1.17 in assay [5]; 0.723 in assay [6]. In addition, the composite z-score in the assay with Lefty1 was 0.606; in [8], 0.46; in [10] it was 0.187; in assay [15], 1.12; in assay [16], -0.0521; in the assay with Torsin-1A (Homo sapiens) [17] it was -0.0445. Besides, the composite z-score with Torsin-1A (Homo sapiens) [18] worked out at 0.6; in [19], 0.966. The z-score in assay [7] is 0.677; in assay [9], -0.392 (inactive); in assay [11] it was -1.7 (inactive); in [12] it was -0.645 (inactive); in assay [13], 0.369 (inactive); in assay [14] it was -0.317 (inactive).

As to `CCCC[C@@H](O)C1=C(COc2ccccc2)Cn2c(=O)n(-c3ccccc3)c(=O)n2[C@H]1CO`, the composite z-score is -0.265 in assay [1]; -0.476 in assay [2]; -0.103 in [3]; 0.729 in [4]; -0.28 in [5]; -0.242 in assay [6]. The composite z-score is -0.193 in the assay with Lefty1; 0.31 in assay [8]; -0.154 in assay [10]; -0.447 in assay [15]; -0.0762 in assay [16]; -0.218 in the assay with Torsin-1A (Homo sapiens) [17]. Further, the composite z-score in the assay with Torsin-1A (Homo sapiens) [18] is -0.348; in [19], -0.0649. In addition, the z-score in assay [7] was 0.363; in assay [9], -1.79 (inactive); in assay [11], -1.86 (inactive); in assay [12], -0.569 (inactive); in assay [13], 1.67 (inactive); in assay [14] it was -1.23 (inactive).

For `O=C1OCCC=C[C@H]2OC34C=CCN(Cn5nnc6ccccc65)C(=O)[C@H]3N(CCCCCO)C(=O)[C@@H]4C12` (stereo not given in full), the composite z-score in assay [1] is 2.73; in [2], -0.476; in assay [3], 0.0209; in assay [4], -2.02; in assay [5] it was -0.862; in assay [6] it was -0.346. The composite z-score with Lefty1 is -0.559; in assay [8], -0.807; in [10], -0.355; in assay [15] it was -0.686; in assay [16], -0.0762; with Torsin-1A (Homo sapiens) [17], 0.97. Also, the composite z-score stood at 1.15 with Torsin-1A (Homo sapiens) [18] and 0.0364 in [19]. In addition, the z-score is 0.427 in assay [7]; -0.245 (inactive) in assay [9]; 0.399 (inactive) in assay [11]; -1.04 (inactive) in assay [12]; 0.0564 (inactive) in [13]; 0.804 (inactive) in assay [14].
